The list is not random: actives were taken first. Their share in the collection is about 3.6%.
AmpC inh no detg: AmpC beta-lactamase inhibition without detergent. P00811. Potency, µM (highest dose often 57.1 µM), for inactives: at the top dose activity change, negative = inhibition, hits mostly inhibitors. AmpC nitrocefin hydrolysis, absorbance 480 nm, 0.0001% Triton. hit rate 0.52% among 330,000;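 further: plate controls were no compound for no effect and no enzyme for full effect; nearly all actives have a fitted effect of over 20% in size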
Target sequence (P00811 whole entry, looked up): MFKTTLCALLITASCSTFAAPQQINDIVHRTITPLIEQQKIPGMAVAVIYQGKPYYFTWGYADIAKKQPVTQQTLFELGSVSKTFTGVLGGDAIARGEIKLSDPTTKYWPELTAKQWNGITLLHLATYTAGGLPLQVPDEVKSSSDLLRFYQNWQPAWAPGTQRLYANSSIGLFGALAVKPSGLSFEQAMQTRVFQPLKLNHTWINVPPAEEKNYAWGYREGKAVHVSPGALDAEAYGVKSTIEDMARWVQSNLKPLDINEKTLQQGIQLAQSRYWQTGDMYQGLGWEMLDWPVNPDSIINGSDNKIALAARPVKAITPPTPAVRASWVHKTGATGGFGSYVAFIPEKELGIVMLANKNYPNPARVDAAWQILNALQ
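AmpC (5.3 nM in the dispensed reagent) in 20 mM phosphate pH 7.0 with 0.01% (detergent screen) or 0.0001% Triton X-100 was preincubated with compounds for 15 min at room temperature. Nitrocefin was then added from an 800 uM solution, and hydrolysis was followed at 480 nm.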
Sm TGR block: S. mansoni TGR enzyme inhibition; hit rate 3% among 360,000; Potency, µM (top dose mostly 114 µM), without a hit: at the highest dose activity change, negative = inhibition, most hits filed as inhibitors; purified TGR, DTNB reduction, TNB absorbance 405 nm; further: nearly all actives have a fitted effect of over 60% in size
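First, TGR (20 nM dispensed) and NADPH were mixed with compound. Second, a 15 min room-temperature incubation followed. Third, further NADPH and then DTNB were added to start the reaction. Finally, TNB absorbance was monitored kinetically.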
AmpC inh detg: inhibitors of E. coli AmpC beta-lactamase with detergent; P00811; AmpC hydrolysis of nitrocefin, absorbance 480 nm, 0.01% Triton; Potency, µM (series often up to 114 µM), for inactives: at the highest dose activity change, negative = inhibition, most hits filed as inhibitors; hit rate 0.041% among 370,000;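 further: 0% = no-compound wells and -100% = no-enzyme wells; nearly all actives have a fitted effect of over 25% in size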
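20 mM phosphate pH 7.0 + 0.01% (detergent screen) or 0.0001% Triton X-100; 5.3 nM AmpC reagent; cpd preinc 15 min RT; nitrocefin (800 uM stock) to start; A480 q20 s × 4 min; Activity was normalised to no-enzyme and no-compound control wells.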
FBPA Giardia inh: inhibitors of Giardia lamblia fructose-1,6-bisphosphate aldolase | A8B2U2 | Potency, µM (highest dose often 59.6 µM), for inactives: top-dose activity, negative = inhibition, hits mostly inhibitors | purified Giardia FBPA | hit rate 0.71% among 290,000 | AID 2451; further: nearly all actives have a fitted effect of over 55% in size
Target sequence (A8B2U2 whole entry, looked up): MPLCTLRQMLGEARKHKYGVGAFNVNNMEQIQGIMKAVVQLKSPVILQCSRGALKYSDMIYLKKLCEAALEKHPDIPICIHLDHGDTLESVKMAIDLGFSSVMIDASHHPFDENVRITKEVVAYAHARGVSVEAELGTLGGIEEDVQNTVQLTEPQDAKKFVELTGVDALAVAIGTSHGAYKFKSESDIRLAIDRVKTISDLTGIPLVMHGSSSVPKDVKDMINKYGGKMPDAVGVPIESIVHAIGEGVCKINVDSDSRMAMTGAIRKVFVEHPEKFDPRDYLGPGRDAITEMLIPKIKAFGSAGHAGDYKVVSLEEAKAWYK
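Giardia FBPA (40 nM reagent) was preincubated 10 min at RT with compound (up to 57.5 uM final), then substrate plus GAPDH/TPI/NAD/arsenate coupling system with diaphorase/resazurin was added; resorufin fluorescence (525/598 nm) was read after 20 min.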
* = called active by the depositor; ? = inconclusive; / = no result shown; [ ] = remark or other dose. The call rests on the fitted dose curve; in most records, active means well fitted curve in the direction sought with a large enough effect; inconclusive means small, poorly fitted or top-dose-only effect, or another doubt; inactive means no such curve, though single readings can be large; an effect the other way counts as inactive or inconclusive. Unless noted, on the % scale 0 is the no-effect control and ±100 the full control effect; potency means the concentration at half of the fitted maximal effect.

SMILES | AmpC inh no detg | Sm TGR block | AmpC inh detg | FBPA Giardia inh
Cc1ccc(C(=O)n2ncn(C)c2=S)cc1 | -22% | 18µM* | 2% | -28%
Fc1ccc2c(c1)C1C=CCC1C(c1cc3c(cc1Br)OCO3)N2 (stereo not given) | -12% | 18% | ? | -7%
Cc1cccc(N2CCN(C(=O)c3cc4ccc5cccnc5c4[nH]3)CC2C)c1 (stereo not given) | / | -12% | -4% | /
COc1ccc(N2CCN(C(=O)c3ccc4c(c3)NC(=O)C(CSCc3cccc(F)c3)N4)CC2)cc1 (stereo not given) | -4% | 45µM* | -4% | /
O=C(Cn1cnc2c(nc3n2CCCCC3)c1=O)Nc1ccc(F)cc1 | / | 0% | 17% | /
COc1ccc(S(=O)(=O)CC(=O)c2cc3cc(Br)ccc3oc2=O)cc1 | 28µM* | -35% | 2% | /
Cc1ccc(-c2cc(C(=O)N3CCN(C(=O)c4ccco4)CC3)[nH]n2)cc1C | 14% | -7% | -6% | 15%
O=C(NCCCN1CCOCC1)c1cc(-c2ccco2)nc2ccccc12 | -6% | / | / | /
O=[N+]([O-])c1cc(Cl)c(O)c2ncccc12 | -27% | 11µM* | 9% | ?
Cc1cnc(C(=O)Oc2ccc(-c3ccccc3)cc2)cn1 | -2% | -4% | 3% | -5%
CCOC(=O)c1[nH]c(=O)[nH]c1COC(=O)c1cc2ccccc2o1 | -22% | 4.5µM* | -4% | -7%
COCCN1CCn2c(nc3cc([N+](=O)[O-])ccc32)C1 | -15% | 40µM* | -3% | -3%
COc1ccc(OC)c2[nH]c(=O)c(CCNC(=O)C(C)C)cc12 | 10µM* | 0% | ? | -30%
CC(C)CN(CCNC(=O)CN1C(=O)COc2ccc(S(=O)(=O)N3CCC(C)CC3)cc21)CC(C)C | -4% | 26% | 3% | /
O=C(OCCN1CCOCC1)c1cccc(F)c1 | -21% | 15% | 9% | -21%
Oc1ccc(/C=N/N(c2ccccc2)c2ccccc2)c(O)c1O | 28µM* | 40µM* | 4% | /
C/C(=N\NC(=S)NCc1ccccc1)c1ccc2ccccc2c1 | 25µM* | -3% | -1% | 6%
O=C(c1ccccc1)c1ccc2nc(N3CCN(C(=O)c4ccco4)CC3)c3nncn3c2c1 | 10% | 45µM* | -8% | 1%
CS(=O)(=O)c1cccc(C(=O)Nc2cccc(-c3nc4ccccc4[nH]3)c2)c1 | 18µM* | -28% | -9% | 3%
COc1cccc(-c2nnc(SCc3ccc(C#N)cc3)n2Cc2ccco2)c1 | -3% | 40µM* | -15% | 6%
COc1ccc(CN(CCC#N)C(=S)NC(=O)c2ccccc2)cc1 | -25% | -5% | 0% | /
CC(=O)Oc1ccc(N2C(=O)C3C4C=CC(O4)C3C2=O)cc1 (stereo not given) | -17% | 7.1µM* | 6% | -7%
Nc1cc2c(cc1C(=O)c1cccc(Br)c1)OCCO2 | -23% | 29% | 9% | -12%
CCOc1cc(/C=C2/C(=O)ON=C2C)ccc1OCc1ccccc1 | -3% | 50µM* | -9% | -15%
COc1ccccc1NS(=O)(=O)c1cc(C(=O)N2CCN(C/C=C/c3ccccc3)CC2)ccc1C | -11% | 35µM* | 6% | /
SMILES | AmpC inh no detg | Sm TGR block | AmpC inh detg | FBPA Giardia inh
CCOC(=O)c1c(C)n(-c2ccccc2)c2ccc(OC(=O)c3ccccc3)cc12 | / | -1% | -8% | /
Cc1ccc(C)c(N2CCN(C(=O)c3ccc(CS(=O)(=O)c4ccccc4C)o3)CC2)c1 | 82% | 25µM* | ? | 1%
CC(=O)N(C)C1=C(N2CCOCC2)C(=O)c2ccccc2C1=O | -1% | 16% | ? | ?
CCc1cc(=O)oc2cc(OCc3ccc(C(=O)O)o3)ccc12 | -7% | ? | 1% | 7%
Cc1ccc(CCNC(=O)CS(=O)Cc2nc(-c3cccc(C)c3)oc2C)cc1 (stereo not given) | 95% | ? | -3% | 10%
COc1ccc(CCNC2CC(=O)N(CCc3ccccc3)C2=O)cc1 (stereo not given) | 26% | ? | 2% | 4%
O=C1c2ccccc2-c2onc3ccc(N4CCCC4)c1c23 | 105% | 18µM* | 1% | ?
CCCCN(Cc1cc2cc(OC)ccc2[nH]c1=O)C(=O)c1ccccn1 | -14% | 3% | 2% | 2%
COc1cccc(-c2nc(CS(=O)(=O)CC(=O)Nc3cccc(C)c3C)c(C)o2)c1 | 45µM* | ? | ? | 3%
CCc1ccc(CNc2ccc(O)cc2)cc1 | -34% | 22µM* | 0% | 4µM*
Cc1ccc(-c2cc(C(=O)NCc3ccco3)c3ccccc3n2)s1 | -27% | 28µM* | 2% | -17%
COc1ccc2cc3cc(C(=O)NCc4ccco4)oc3nc2c1 | -13% | ? | -1% | -8%
O=[N+]([O-])c1cccc(CN2CCN(Cc3ccco3)CC2)c1 | -9% | -24% | -7% | ?
Cc1ccc(/C=C/C(=O)O)cc1S(=O)(=O)Nc1ccc2c(c1)OCO2 | 7% | -19% | -12% | -5%
Cc1cc(NC(=O)c2sc(Nc3ccc(F)c(Cl)c3)nc2N)no1 | 20µM* | -4% | -3% | 1%
CC(=O)Oc1ccc(N2C(=O)CCC2=O)cc1 | 1% | 2% | 11% | 0%
COc1ccc(CNC(=S)Nc2ccc(-c3ccccc3)cc2)cc1 | 14µM* | -4% | -7% | 1%
O=C(Nc1nccs1)c1ccc(-c2ccc(F)c(Cl)c2)o1 | 25µM* | ? | 0% | /
COc1ccccc1C(=O)NCC(=O)N/N=C/c1cc(Br)ccc1OCc1ccccc1 | 25µM* | -2% | 2% | -11%
CCOC(=O)c1c(C)[nH]c(C)c1C(=O)COC(=O)/C=C/c1ccc(Cl)cc1 | 0% | -2% | -8% | -7%
Cc1ccc(S(=O)(=O)n2nc(-c3ccco3)nc2NCc2ccccc2Cl)cc1 | / | -7% | 19% | /
Oc1ccc(C2C=C(c3ccc(F)cc3)Nc3ncnn32)cc1 (stereo not given) | -27% | 45µM* | -1% | -2%
O=C(/C=C/c1ccc([N+](=O)[O-])cc1)NCc1cccnc1 | -20% | -27% | -5% | 2%
C=CCc1cc(C=O)cc(OCC)c1O | -5% | -1% | -2% | -2%
CCOc1ccc(C2c3c(oc4cc(C)c(C)cc4c3=O)C(=O)N2CCCN2CCOCC2)cc1 (stereo not given) | 137% | -15% | -1% | -16%
Cc1ccccc1C(=O)NC(=S)NCc1ccccc1 | -33% | 22µM* | ? | 8%
O=[N+]([O-])c1ccc(N/N=C/c2cccc(O)c2O)c(S(=O)(=O)N2CCOCC2)c1 | 11µM* | / | -1% | ?
COCCN1C(=O)c2oc3ccccc3c(=O)c2C1c1ccc(C(=O)OC)cc1 (stereo not given) | -11% | 0% | ? | 1%
